Test results taken from PubChem BioAssay AID1159580 (chemical genetic matrix, 2015).
Screen size: about 5,500 compounds; about 2,000 (36%) were called active. Roughly 18% stayed inconclusive and do not appear here. Rule as the data show it: active = normalized growth mostly below about 0.91 (no sharp cut-off); inconclusive = no clear call, values can overlap the other calls; inactive = mostly above about 0.92. Some of the results follow.

Experiment: chemical genetic growth profiling, strain panel (AID 1159580);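 also: tested at 20 µM; growth read once vehicle control cultures reached saturation at 30 °C; 1 = growth at the plate median or of vehicle wells; lower values mean less growth of the strain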
Conditions: growth OD

Measured: normalized growth

CC(C)c1ccc2c(c1)CCC1[C@](C)(CN)CCC[C@]21C (stereo partly specified)
inactive: S. cerevisiae deletion strains, locus YKL068W, stronger effect = lower value 0.982 | S. cerevisiae deletion strains, locus YKL085W, strain MDH1 (second series), stronger effect = lower value 0.978 | S. cerevisiae deletion strains, locus YKL085W, strain MDH1, stronger effect = lower value 0.978 | S. cerevisiae deletion strains, locus YKL160W, strain elf1, stronger effect = lower value 0.952 | S. cerevisiae deletion strains, locus YKR026C, strain gcn3, stronger effect = lower value 1.02 | S. cerevisiae deletion strains, locus YKR091W, strain srl3, stronger effect = lower value 1.01 | S. cerevisiae deletion strains, locus YLL001W, strain dnm1, stronger effect = lower value 0.963 | S. cerevisiae deletion strains, locus YLL026W, stronger effect = lower value 1.01 | S. cerevisiae deletion strains, locus YLL041C, strain sdh2, stronger effect = lower value 1.02 | S. cerevisiae deletion strains, locus YLR027C, strain aat2, stronger effect = lower value 0.978 | S. cerevisiae deletion strains, locus YLR039C, strain RIC1, stronger effect = lower value 1.28 | S. cerevisiae deletion strains, locus YLR113W, strain HOG1, stronger effect = lower value 0.999 | S. cerevisiae deletion strains, locus YLR221C, strain rsa3, stronger effect = lower value 0.953 | S. cerevisiae deletion strains, locus YLR258W, strain gsy2, stronger effect = lower value 0.948 | S. cerevisiae deletion strains, locus YLR262C, strain YPT6 (second series), stronger effect = lower value 0.959 | S. cerevisiae deletion strains, locus YLR262C, strain YPT6, stronger effect = lower value 1.1 | S. cerevisiae deletion strains, locus YLR320W, strain mms22, stronger effect = lower value 0.899 | S. cerevisiae deletion strains, locus YLR357W, strain rsc2, stronger effect = lower value 0.976 | S. cerevisiae deletion strains, locus YLR384C, strain iki3, stronger effect = lower value 0.999 | S. cerevisiae deletion strains, locus YML120C, strain ndi1, stronger effect = lower value 0.92 | S. cerevisiae deletion strains, locus YMR058W, strain fet3, stronger effect = lower value 0.932 | S. cerevisiae deletion strains, locus YMR125W, strain sto1, stronger effect = lower value 0.93 | S. cerevisiae deletion strains, locus YMR129W, stronger effect = lower value 1.01 | S. cerevisiae deletion strains, locus YMR205C, strain PFK2, stronger effect = lower value 0.933 | S. cerevisiae deletion strains, locus YMR231W, strain pep5, stronger effect = lower value 1.03 | S. cerevisiae deletion strains, locus YNL183C, strain NPR1, stronger effect = lower value 0.951 | S. cerevisiae deletion strains, locus YNL209W, strain ssb2, stronger effect = lower value 0.975 | S. cerevisiae deletion strains, locus YNL248C, strain rpa49, stronger effect = lower value 1.01 | S. cerevisiae deletion strains, locus YNL250W, strain rad50, stronger effect = lower value 0.936 | S. cerevisiae deletion strains, locus YNL271C, strain bni1, stronger effect = lower value 0.979 | S. cerevisiae deletion strains, locus YNL322C, strain KRE1 (second series), stronger effect = lower value 1.01 | S. cerevisiae deletion strains, locus YNR049C, strain mso1, stronger effect = lower value 1.03 | S. cerevisiae deletion strains, locus YOL012C, strain htz1 0.217 | S. cerevisiae deletion strains, locus YOR001W, strain rrp6, stronger effect = lower value 1.02 | S. cerevisiae deletion strains, locus YOR070C, strain gyp1, stronger effect = lower value 0.978 | S. cerevisiae deletion strains, locus YOR080W, strain dia2, stronger effect = lower value 0.995 | S. cerevisiae deletion strains, locus YOR083W, strain WHI5, stronger effect = lower value 0.904 | S. cerevisiae deletion strains, locus YOR106W, strain vam3, stronger effect = lower value 0.92 | S. cerevisiae deletion strains, locus YOR231W, strain MKK1, stronger effect = lower value 0.963 | S. cerevisiae deletion strains, locus YOR265W, strain rbl2, stronger effect = lower value 0.999 | S. cerevisiae deletion strains, locus YPL051W, strain arl3, stronger effect = lower value 0.988 | S. cerevisiae deletion strains, locus YPL078C, strain atp4, stronger effect = lower value 0.896 | S. cerevisiae deletion strains, locus YPL106C, strain sse1, stronger effect = lower value 0.939 | S. cerevisiae deletion strains, locus YPL240C, strain hsp82, stronger effect = lower value 0.988 | S. cerevisiae deletion strains, locus YPL256C, strain CLN2, stronger effect = lower value 0.979 | S. cerevisiae deletion strains, locus YPR141C, strain kar3, stronger effect = lower value 0.92
active: S. cerevisiae deletion strains, locus YKL009W, strain mrt4, stronger effect = lower value 0.868 | S. cerevisiae deletion strains, locus YKL190W, strain CNB1, stronger effect = lower value 0.211 | S. cerevisiae deletion strains, locus YKR001C, strain vps1, stronger effect = lower value 0.0635 | S. cerevisiae deletion strains, locus YLR058C, strain SHM2, stronger effect = lower value 0.17 | S. cerevisiae deletion strains, locus YLR102C, strain apc9, stronger effect = lower value 0.922 | S. cerevisiae deletion strains, locus YLR268W, strain sec22, stronger effect = lower value 0.092 | S. cerevisiae deletion strains, locus YLR330W, strain CHS5, stronger effect = lower value 0.262 | S. cerevisiae deletion strains, locus YLR342W, strain FKS1 (second series), stronger effect = lower value 0.269 | S. cerevisiae deletion strains, locus YLR342W, strain FKS1, stronger effect = lower value 0.836 | S. cerevisiae deletion strains, locus YLR370C, strain arc18, stronger effect = lower value 0.865 | S. cerevisiae deletion strains, locus YLR371W, strain rom2, stronger effect = lower value 0.286 | S. cerevisiae deletion strains, locus YLR418C, strain cdc73, stronger effect = lower value 0.11 | S. cerevisiae deletion strains, locus YML016C, strain PPZ1, stronger effect = lower value 0.513 | S. cerevisiae deletion strains, locus YML032C, strain rad52, stronger effect = lower value 0.32 | S. cerevisiae deletion strains, locus YML124C, strain tub3, stronger effect = lower value 0.198 | S. cerevisiae deletion strains, locus YMR078C, strain ctf18, stronger effect = lower value 0.654 | S. cerevisiae deletion strains, locus YMR223W, strain ubp8, stronger effect = lower value 0.177 | S. cerevisiae deletion strains, locus YMR263W, strain SAP30, stronger effect = lower value 0.642 | S. cerevisiae deletion strains, locus YMR307W, strain GAS1, stronger effect = lower value 0.16 | S. cerevisiae deletion strains, locus YNL067W, strain RPL9B, stronger effect = lower value 0.62 | S. cerevisiae deletion strains, locus YNL071W, strain lat1, stronger effect = lower value 0.737 | S. cerevisiae deletion strains, locus YNL128W, strain TEP1, stronger effect = lower value 0.279 | S. cerevisiae deletion strains, locus YNL153C, strain GIM3, stronger effect = lower value 0.262 | S. cerevisiae deletion strains, locus YNL233W, strain BNI4, stronger effect = lower value 0.414 | S. cerevisiae deletion strains, locus YNL298W, strain CLA4, stronger effect = lower value 0.839 | S. cerevisiae deletion strains, locus YNL307C, strain MCK1, stronger effect = lower value 0.132 | S. cerevisiae deletion strains, locus YNL322C, strain KRE1, stronger effect = lower value 0.599 | S. cerevisiae deletion strains, locus YNR052C, strain pop2, stronger effect = lower value 0.0663 | S. cerevisiae deletion strains, locus YOL006C, strain TOP1, stronger effect = lower value 0.139 | S. cerevisiae deletion strains, locus YOL147C, strain pex11, stronger effect = lower value 0.0811 | S. cerevisiae deletion strains, locus YOR061W, strain CKA2, stronger effect = lower value 0.417 | S. cerevisiae deletion strains, locus YOR069W, strain VPS5, stronger effect = lower value 0.847 | S. cerevisiae deletion strains, locus YOR136W, strain idh2, stronger effect = lower value 0.257 | S. cerevisiae deletion strains, locus YOR144C, strain elg1, stronger effect = lower value 0.372 | S. cerevisiae deletion strains, locus YOR184W, strain ser1, stronger effect = lower value 0.124 | S. cerevisiae deletion strains, locus YOR270C, strain vph1, stronger effect = lower value 0.577 | S. cerevisiae deletion strains, locus YOR290C, strain snf2, stronger effect = lower value 0.85 | S. cerevisiae deletion strains, locus YOR316C, strain cot1, stronger effect = lower value 0.837 | S. cerevisiae deletion strains, locus YPL055C, strain LGE1, stronger effect = lower value 0.404 | S. cerevisiae deletion strains, locus YPL241C, strain CIN2, stronger effect = lower value 0.865 | S. cerevisiae deletion strains, locus YPR119W, strain clb2, stronger effect = lower value 0.923 | S. cerevisiae deletion strains, locus YPR163C, strain tif3, stronger effect = lower value 0.072 | S. cerevisiae deletion strains, locus YPR167C, strain met16, stronger effect = lower value 0.731 | S. cerevisiae deletion strains, strain wtn01, stronger effect = lower value 0.146 | S. cerevisiae strains, strain wild type, stronger effect = lower value 0.255
